Bioassay records (PubChem)
IL-1B inflam inh: qHTS for Inhibitors of Inflammasome Signaling: IL-1-beta AlphaLISA Primary Screen. THP-1 LPS/ATP IL-1B secretion, AlphaLISA, 16 h; stronger effect = lower value. activity change, % at 57.5 µM. actives 4.7% (n = 360,000). AID 743279, 2014; in the data active = activity change below about -50%; inconclusive = mostly about -30% to -49%
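THP-1 cells pretreated 1 hr with compounds (up to 57.5 uM final), then stimulated with LPS (250 ng/mL final) plus ATP (1.25 mM final); secreted IL-1B measured by AlphaLISA after 16 hr, decreased signal indicating inhibition.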
TDP1 cell CPT: qHTS for Inhibitors of human tyrosyl-DNA phosphodiesterase 1 (TDP1): qHTS in cells in presence of CPT | chicken DT40 Tdp1-/-;hTDP1 cells + 20 nM CPT, ATP luminescence, 48 h | Potency, µM (series often up to 46.2 µM), inactives show at the top dose activity change, negative = growth inhibition, usual class: inhibitors | actives 12% (n = 420,000) | AID 686979, 2013; note: potency is the fitted concentration of half-maximal effect; nearly all actives have a fitted effect of over 55% in size
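Chicken DT40 Tdp1-/- cells stably complemented with human TDP1 were seeded at 400 cells/well in medium containing 20 nM camptothecin, exposed to pin-transferred compounds, and grown at 37 °C for at least 48 hr. Viability was read as ATP luminescence.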
DT40 TDP1 no CPT: qHTS for Inhibitors of human tyrosyl-DNA phosphodiesterase 1 (TDP1): qHTS in cells in absence of CPT | DT40 Tdp1-/- hTDP1 cells, no CPT, ATP luminescence, 48 h | Potency, µM (series often up to 46.2 µM), inactives show at the highest dose activity change, negative = growth inhibition, actives largely listed as inhibitors | actives 15% (n = 420,000) | AID 686978, 2013; note: potency is the fitted concentration of half-maximal effect; nearly all actives have a fitted effect of over 55% in size
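A cellular qHTS used chicken DT40 cells lacking endogenous Tdp1 but carrying stably transfected human TDP1. Compounds were applied without camptothecin, and cell growth kinetics were judged by ATP-dependent luminescence after ≥48 hr.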
ELG1 DNA repair: qHTS screen for small molecules that inhibit ELG1-dependent DNA repair in human embryonic kidney (HEK293T) cells expressing luciferase-tagged ELG1 | HEK293T ELG1-luciferase reporter, luminescence, 16 h; DNA damage induced by 5-fluorouridine | Potency, µM (series often up to 46.1 µM), without a hit: at the top dose activity change, negative = inhibition, most hits filed as inhibitors | actives 2.3% (n = 330,000) | AID 504467, 2011; note: potency is the fitted concentration of half-maximal effect; nearly all actives have a fitted effect of over 55% in size
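Cells (2,000 per well) received 5-fluorouridine plus test compound or DMSO and were incubated 16 hr at 37 °C, 5% CO2. Luciferase activity was read by luminescence 30 min after ONE-Glo addition; signal suppression marked inhibition of damage-induced ELG1 function.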
HT1080-NT tox: qHTS for induction of synthetic lethality in tumor cells producing 2HG: qHTS for the HT-1080-NT fibrosarcoma cell line; HT-1080-NT fibrosarcoma viability, CellTiter-Glo ATP luminescence, 48 h; Potency, µM (titrated, usually from 46.1 µM), for inactives: top-dose activity, negative = less viability, actives largely listed as cytotoxic; actives 1.6% (n = 360,000); AID 686970, 2013;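 note: NT is the 2HG producing partner of a matched IDH1 knockdown line; potency is the fitted concentration of half-maximal effect; 0% = DMSO-treated cells and -100% = media-only wells without cells; nearly all actives have a fitted effect of over 55% in size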
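Compounds were tested in concentration-response format on HT-1080-NT cells for 48 hours at 37 degrees C. Cell viability came from CellTiter-Glo luminescence; curves were classified by r2, response magnitude and activity.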
HT1080 IDH1KD tx: qHTS for induction of synthetic lethality in tumor cells producing 2HG: qHTS for the HT-1080-IDH1KD cell line | HT-1080 IDH1 knockdown viability, ATP luminescence, 48 h | Potency, µM (series often up to 46.1 µM), inactives show at the highest dose activity, negative = toxicity, usual class: cytotoxic | actives 2% (n = 360,000) | AID 686971, 2013;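 note: potency is the fitted concentration of half-maximal effect; 0% = DMSO wells and -100% = cell-free medium wells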
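Using the IDH1-knockdown HT-1080 line run in the same batch and compound series as the NT line, viability after 48 h at 37 °C was determined by CellTiter-Glo luminescence and expressed as % activity.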
Active calls of the source: *; ? = inconclusive; . = no result shown; [ ] = another dose, or the depositor's remark. Hits are enriched below; roughly 19% of the tested compounds scored in any of these assays. Unless noted, calls come from the whole dose curve; as a rule, active = well fitted curve in the direction sought with a large enough effect; inconclusive = small, poorly fitted or top-dose-only effect, or another doubt; inactive = no such curve, though single readings can be large; an effect the other way counts as inactive or inconclusive. Unless noted, % is set by controls: 0 for no effect and ±100 for the full control effect.

SMILES	IL-1B inflam inh	TDP1 cell CPT	DT40 TDP1 no CPT	ELG1 DNA repair	HT1080-NT tox	HT1080 IDH1KD tx
Cn1c(SCC(=O)N(C2CCCCC2)C2CCCCC2)nnc1-c1cccs1	-5	?	16µM*	?	?	3%[9.24 µM]
Cc1ccc(-n2ncc3c(NC4CCCCCC4)ncnc32)cc1	.	13µM*	18µM*	.	.	.
CC1CCN(CCOc2ccc(OCc3ccccc3)cc2)CC1	?	?	?	?	-17%	-14%
CCSc1nnc2c(n1)OC(c1sccc1C)N(C(C)=O)c1ccccc1-2 (stereo not given)	.	?	13µM*	.	.	.
O=C(Cc1ncc(C(F)(F)F)cc1Cl)NCCc1ccccn1	0	-24%	-24%	-7%	3%	-7%
O=C(CN1CCN(S(=O)(=O)c2ccc(F)c(Cl)c2)CC1)N1CCc2ccccc2C1	-5	?	16µM*	.	-1%	-2%
Cc1ccc2cc(CCNS(=O)(=O)c3ccc(F)cc3)c(=O)[nH]c2c1C	29	21µM*	18µM*	-22%	-5%	-2%
CC(C)c1cc(C(=O)Nc2sc3c(c2C#N)CCC3)no1	5	?	23µM*	15%	-20%[9.24 µM]	?
CC(C)NC(=O)c1cc(C2CCCCN2C(=O)c2ccc(Cl)cc2)on1 (stereo not given)	-9	-29%	-11%	.	18%	26%
Cc1cc(C)cc(NC(=O)c2sc3nc(-c4ccccc4)cn3c2C)c1	.	15µM*	12µM*	.	.	.
CO[C@@H]1CN(C)C(=O)c2cc(NC(=O)NC3CCCCC3)ccc2OC[C@@H](C)N(CCc2ccccc2)C[C@H]1C	-28	23µM*	16µM*	.	-14%	-12%
CCNC(=O)C1CCCN(C(=O)c2cccc(Cl)c2)CC1 (stereo not given)	31	-9%	1%	.	23%	8%
O=[N+]([O-])c1cc2c(cc1C=Nc1ccccc1)OCO2	-2	?	-29%	7%	-2%	0%
CC(=O)Nc1cc(-c2cccc(CO)c2)cn2c(-c3ccc(C(C)=O)cc3)cnc12	-29	?	21µM*	.	-26%	5%
CCOC(=O)Cc1ccc(NC(=O)NCc2ccc3c(c2)CCN3C(=O)CC)cc1	.	-17%	-4%	.	.	.
CCN(CC)c1ccc(/C=N/NC(=O)c2cccc(S(=O)(=O)N3CCOCC3)c2)c(O)c1	200	4.1µM*	5.8µM*	?	?	?
C[C@H](CO)N1C[C@H](C)[C@@H](CN(C)Cc2ccccc2)Oc2c(NS(=O)(=O)c3cn(C)cn3)cccc2C1=O	34	?	?	?	17%	-1%
c1ccc(-c2nc(NCCCN3CCOCC3)c3ccccc3n2)cc1	?	9%	?	?	-1%	-14%
O=C(c1cc2c(s1)CCCC2)N1CCN(CCO)CC1	-7	-13%	-14%	3%	15%	18%
COc1cc(C(=O)N2CCN(c3cccc(C(F)(F)F)c3)CC2)ccc1OCC(=O)N1CCOCC1	-10	23µM*	21µM*	.	-2%	-9%
COc1cc(C(=O)O/N=C2\C=CC(=O)C=C2C)cc(OC)c1OC	24	12µM*	?	2%	5%	15%
Cn1cc(-c2ccc3c(c2)OCO3)c2ccccc21	-13	2%	5%	.	6%	11%
Cc1cc(C)cc(NC(=O)/C=C/c2ccc([N+](=O)[O-])s2)c1	-102*	?	1.2µM*	-1%	?	?
O=[N+]([O-])c1cccc(-c2ccc(C(=S)N3CCOCC3)o2)c1	-16	-7%	?	?	-4%	-10%
COc1cc(OC)c(C2=NOC(C(=O)NCCc3ccccc3)C2)cc1Cl (stereo not given)	-17	1%	-14%	-6%	15%[9.24 µM]	5%
SMILES	IL-1B inflam inh	TDP1 cell CPT	DT40 TDP1 no CPT	ELG1 DNA repair	HT1080-NT tox	HT1080 IDH1KD tx
COc1ccccc1CN(C)CC(=O)Nc1ccc(Cl)cc1F	0	?	?	?	-9%	-6%
CN(C)c1ccc(-c2nc(NC3CCNCC3)c3ccccc3n2)cc1	.	1.3µM*	1.2µM*	.	.	.
C=CCN1C(=O)S/C(=C/c2ccc(Sc3nc4ccccc4[nH]3)o2)C1=O	-28	23µM*	21µM*	-18%	-17%	?
O=C(CCCCn1c(=O)c2ccccc2n(CC(=O)Nc2ccc(F)cc2F)c1=O)NCCc1ccccc1	.	-12%	-23%	.	.	.
O=c1[nH]c2c(c(=O)[nH]1)CCCCCC2	4	9%	-2%	.	15%	22%
CC(O)(CS(=O)(=O)Cc1cccc(C(F)(F)F)c1)C(=O)Nc1cccc(C(F)(F)F)c1 (stereo not given)	-8	1%	-29%	2%	?	16µM*
Cc1ccc(CCNC(=O)c2cn(C)c3ccc(S(=O)(=O)N4CCC(C)CC4)cc3c2=O)cc1	.	-1%	?	.	.	.
O=C(NC(=S)N1CCN(C/C=C/c2ccccc2)CC1)c1ccc(Cl)nc1	37	23µM*	15µM*	18µM*	-12%	-10%
N#Cc1c2n(c(=S)n(-c3ccc(OC(F)F)cc3)c1=O)CCCCC2	21	-7%	?	7%	13%	-1%
CC(Cc1cnccn1)NC(=O)c1cc(COc2ccc(F)cc2F)on1 (stereo not given)	?	?	5%	10%	17%	13%
CCc1ccc(-c2nc(CS(=O)CC(=O)NCCN3CCCCCC3)c(C)o2)cc1 (stereo not given)	-56*	?	?	?	?	?
O=[N+]([O-])c1ccccc1/C=C\C=N\N1CCN(c2ccccc2)CC1	-53*	?	-21%	-13%	9%	-3%
COc1ccc([N+](=O)[O-])cc1NCc1ccccc1	-89*	?	?	?	-11%	-13%
